# Assay results: PMC4336329 (PLoS ONE, 2015)
# Out of some 310,000 compounds screened, about 14,000 (4.5%) showed an effect of 50% or more. Effects have a minus sign here. This is one part of a sample in which strong results are shown more often than they occur.
# Molecular target: human ether-à-go-go-related gene (hERG) potassium channel (human, UniProt Q12809)
# Experiment: primary screen, population patch clamp on CHO cells stably expressing hERG; higher = less effect of the substance
# 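Note: peak tail current of the secondary pulse compared with the same well before compound.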
# Chain of human ether-à-go-go-related gene (hERG) potassium channel (Q12809 whole entry, looked up): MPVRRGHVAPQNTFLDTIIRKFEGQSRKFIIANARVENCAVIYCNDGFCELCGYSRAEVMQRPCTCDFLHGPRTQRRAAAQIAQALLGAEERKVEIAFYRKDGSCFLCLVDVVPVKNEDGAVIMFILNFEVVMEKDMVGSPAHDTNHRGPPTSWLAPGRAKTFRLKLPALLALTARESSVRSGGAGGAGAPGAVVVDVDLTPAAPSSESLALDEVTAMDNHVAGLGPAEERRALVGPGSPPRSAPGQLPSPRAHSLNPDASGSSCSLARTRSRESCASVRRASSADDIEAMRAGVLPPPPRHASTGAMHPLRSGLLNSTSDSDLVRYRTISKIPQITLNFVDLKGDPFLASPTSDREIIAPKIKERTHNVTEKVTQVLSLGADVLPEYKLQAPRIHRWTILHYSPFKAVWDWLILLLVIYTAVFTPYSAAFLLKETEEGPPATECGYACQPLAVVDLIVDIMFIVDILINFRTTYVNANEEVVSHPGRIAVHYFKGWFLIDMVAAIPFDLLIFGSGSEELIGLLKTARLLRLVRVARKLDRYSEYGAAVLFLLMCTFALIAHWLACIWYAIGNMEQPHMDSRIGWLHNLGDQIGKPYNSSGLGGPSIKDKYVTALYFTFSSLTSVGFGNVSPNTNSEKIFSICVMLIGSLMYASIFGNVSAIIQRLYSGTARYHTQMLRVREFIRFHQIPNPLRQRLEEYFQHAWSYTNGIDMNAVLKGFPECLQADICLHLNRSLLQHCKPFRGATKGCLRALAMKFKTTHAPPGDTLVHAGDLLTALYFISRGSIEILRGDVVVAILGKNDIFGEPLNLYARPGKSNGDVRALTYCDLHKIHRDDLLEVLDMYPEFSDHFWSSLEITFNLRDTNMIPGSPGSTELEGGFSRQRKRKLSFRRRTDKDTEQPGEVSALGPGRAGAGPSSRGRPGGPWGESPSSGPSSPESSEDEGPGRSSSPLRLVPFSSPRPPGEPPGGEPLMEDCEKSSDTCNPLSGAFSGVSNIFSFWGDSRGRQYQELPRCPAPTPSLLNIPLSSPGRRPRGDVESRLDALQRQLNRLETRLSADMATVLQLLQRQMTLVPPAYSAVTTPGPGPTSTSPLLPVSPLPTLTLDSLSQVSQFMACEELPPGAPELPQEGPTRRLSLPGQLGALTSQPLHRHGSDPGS
row,SMILES,"hERG current change (%, negative = inhibition) at 10uM [%]"
1,Cc1ccc(C(=O)NCCN2CCOCC2)c(Cl)c1,5.79
2,Cc1c(C(=O)NCCCN2CCOCC2)sc2nc(-c3ccc(F)cc3)cn12,-60.9
3,COc1ccc(C(=O)CSc2nnc(-c3cccs3)n2-c2ccccc2)cc1,4.83
4,CCCN(CC1CCCO1)C(=O)c1cc(COc2ccc(F)cc2F)on1 (stereo not drawn),-15
5,COc1ccc(N2C(=S)NC(C)(C)CC2(C)c2ccc(OC(C)=O)cc2OC(C)=O)cc1 (stereo not drawn),6.26
6,CC(C)c1onc(C(=O)N2CCN(c3ccccc3)CC2)c1[N+](=O)[O-],14.1
7,COc1cc(C(=O)NCCCc2nc3ccccc3n2Cc2cc(C)ccc2C)cc(OC)c1OC,-33.6
8,CCOC(CNC(=O)c1cccn2c(=O)c3cc(Cl)ccc3nc12)OCC,-7.16
9,COC(=O)c1sccc1NC(=O)c1cc(C)on1,4.01
10,O=C(NC1CCCCC1)C1CCCN1S(=O)(=O)c1ccc(F)cc1 (stereo not drawn),-0.938
11,COc1ccc(Br)cc1CN1CCN(CCO)CC1,-0.9
12,CCCOc1ccc(N2C(=O)CC(NCCNc3ccc([N+](=O)[O-])cn3)C2=O)cc1 (stereo not drawn),-72.5
13,CCN1C(=O)C2(Nc3ccccc3-c3nc4ccccc4n32)c2cc(OC)ccc21 (stereo not drawn),-4.35
14,O=C(c1cc(-c2ccccc2)on1)N1CCCc2ccccc21,-18.1
15,O=C(NC1CCN(C(=S)NCc2ccco2)CC1)NC12CC3CC(CC(C3)C1)C2,5.73
16,COc1ccc(CCN2CCCC(CN(C)Cc3cc(OC)ccc3OC)C2)cc1 (stereo not drawn),-69.1
17,CCOC(=O)N1CCN(C(=O)c2ccc(OC(C)=O)cc2)CC1,16
18,O=C1c2ccc([N+](=O)[O-])cc2C(=O)N1c1ccc([N+](=O)[O-])cn1,14.5
19,O=C(Nc1cccc(C(F)(F)F)c1)NC1CCCCC1,-3.18
20,S=C(Nc1ccccc1Cl)NC1CC2CCCC(C1)N2C1CC1 (stereo not drawn),-23.8
21,CC(C)Cc1nnc(NC(=O)C2CC(=O)N(Cc3ccccc3)C2)s1 (stereo not drawn),0.385
22,Fc1ccc(-c2csc3ncnc(N4CCN(c5ccccc5)CC4)c23)cc1,16.2
23,O=C(O)c1cc2c(ccc3ccccc32)o1,4.33
24,Cc1cc(NC(=O)c2ccc(S(=O)(=O)N(C)CC3CCCO3)cc2)no1 (stereo not drawn),2.09
25,Cc1ccccc1CN1CCC(n2nccc2NC(=O)c2cccnc2)CC1,-14.6
26,COc1cc(OC)nc(NC(=S)NC(=O)c2ccccc2)n1,23.1
27,CC1(C)Cc2ccccc2-c2nc3n(c(=O)c21)CCCS3,12.8

row,SMILES,"hERG current change (%, negative = inhibition) at 10uM [%]"
1,O=C(C1=C[C@@H](C2CC2)C[C@@H](OCCCCO)O1)N1CCN(Cc2ccc3c(c2)OCO3)CC1,-11.1
2,O=C(O)CCCC(=O)N(Cc1ccccc1)Cc1ccccc1,30.4
3,COc1ccc(C(=O)NC(C)c2nnc(SCC(=O)NC3=NCCS3)n2C)cc1 (stereo not drawn),15.3
4,CCOC(=O)c1c(NC(=O)COC(=O)Cc2c[nH]c3ccccc23)sc(C(=O)N(C)C)c1C,-62.5
5,CCc1ccc(C(=O)COC(=O)CNC(=O)CNC(=O)Cc2ccccc2)cc1,9.36
6,Cc1cccn2c(=O)c3cc(C(=O)N4COCC4(C)C)sc3nc12,0.269
7,Cc1ccc(CNC(=O)CN2CCN(Cc3ccc(C)cc3)C2=O)cc1,-26.5
8,Cc1cc(C)n(C(=O)CNC(=O)C(c2ccccc2)c2ccccc2)n1,-3
9,O=C(NCCCN1CCN(CCCNC(=O)c2ccccc2F)CC1)c1ccccc1F,-53
10,CC(=O)NCCC(=O)N(C)CC1CCN(CCc2cccc(C(F)(F)F)c2)CC1,2.52
11,CN1c2ccccc2-c2nc3ccccc3n2C1c1ccco1 (stereo not drawn),-15.3
12,COCCn1c(=N)c(S(=O)(=O)c2ccc(F)cc2)cc2c(=O)n3cccc(C)c3nc21,-22.5
13,Cn1c(OCc2cccnc2)nc2c1c(=O)n(Cc1ccc(Br)cc1)c(=O)n2C,-57.3
14,Cn1cccc1-c1nc2ccccc2n1C,-1.23
15,O=c1oc(-c2ccccc2NS(=O)(=O)c2ccc3ccccc3c2)nc2ccccc12,22.9
16,COc1ccc(NC(=O)N(CCN2CCCC2)Cc2cc3cc(OC)c(OC)cc3[nH]c2=O)cc1,-4.32
17,Cc1ccc(-n2c(SCC(=O)N3CCCCC3)nc(O)cc2=O)cc1,16.1
18,COC(=O)c1ccc2c(c1)C(C)(C)C(/C=C/c1ccccc1O)=[N+]2C.[I-],-69.5
19,C/C(=C1/SC(N2CCCC2)=NC1=O)c1ccc(Br)cc1,-76.7
20,CC(=O)N1CCN(C2=NC(=O)/C(=C\c3cccs3)S2)CC1,-37.1
21,COC(=O)C1=CN(c2cc(C)cc(C)c2)C=C(C(=O)OC)C1c1ccc(OC)c(O)c1,10.9
22,CCN1C(=O)c2cccc3c(S(=O)(=O)N4CCCC4C(=O)O)ccc1c23 (stereo not drawn),13
23,C=CCc1ccc(OCCCCCN2CCOCC2)c(OC)c1.O=C(O)C(=O)O,-18.1
24,CC(=O)Nc1ccc(NC(=O)CSc2nnc(C)n2-c2ccccc2)cc1,26.1
25,COc1ccc(CNC(=O)C2CCCN(S(=O)(=O)c3ccc(-n4cnnn4)cc3)C2)cc1 (stereo not drawn),-8.97
26,CCOc1ccccc1CN1CCN(Cc2ccc3cccc(OC)c3n2)CC1CCO (stereo not drawn),-55.5
27,O=C(Nc1ccc(-n2cccn2)cc1)C1CCN(Cc2ccccn2)CC1,-16.7
